# NPC1 prom act – qHTS Assay for NPC1 Promoter Activators; Huh7 NPC1 promoter luciferase reporter, 24 h; Potency, µM (top dose mostly 9.22 µM), inactives show top-dose activation, actives largely listed as activators; 320,000 tested, 2.4% active; AID 485313, 2010; also: % of control where 0% means no effect; nearly all actives have a fitted effect of over 60% in size
#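 Compounds in DMSO were transferred onto Huh7 NPC1-luciferase reporter cells pre-incubated 2 h; after 24 h at 37 °C, Amplite reagent was dispensed and luminescence recorded 10 min later.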
# FLuc counter – qHTS profiling assay for firefly luciferase inhibitor/activator using purifed enzyme and Km concentrations of substrates (counterscreen for miR-21 project) | purified FLuc, Km substrates, luminescence inhibition | Potency, µM (top dose mostly 57.5 µM), without a hit: top-dose activity change, negative = inhibition, hits mostly inhibitors | 360,000 tested, 6.9% active | AID 588342, 2011;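 also: plate controls were vehicle for no effect and reference inhibitor for full effect; nearly all actives have a fitted effect of over 55% in size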
# Target sequence (P08659 whole entry, looked up): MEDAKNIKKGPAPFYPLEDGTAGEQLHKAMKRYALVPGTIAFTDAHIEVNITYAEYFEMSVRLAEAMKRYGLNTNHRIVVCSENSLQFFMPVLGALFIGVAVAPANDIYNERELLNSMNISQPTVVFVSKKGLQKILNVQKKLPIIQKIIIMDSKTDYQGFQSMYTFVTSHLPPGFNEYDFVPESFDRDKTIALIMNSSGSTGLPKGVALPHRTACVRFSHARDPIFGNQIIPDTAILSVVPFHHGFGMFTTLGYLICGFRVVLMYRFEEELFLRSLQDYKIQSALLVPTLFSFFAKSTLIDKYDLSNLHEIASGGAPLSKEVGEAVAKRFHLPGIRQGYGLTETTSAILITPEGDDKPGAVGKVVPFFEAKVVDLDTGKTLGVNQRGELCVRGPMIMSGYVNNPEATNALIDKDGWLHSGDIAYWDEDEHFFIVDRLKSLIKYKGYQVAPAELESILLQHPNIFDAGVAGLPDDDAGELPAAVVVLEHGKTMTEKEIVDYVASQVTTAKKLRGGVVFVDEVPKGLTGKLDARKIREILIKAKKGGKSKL
#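 Purified P. pyralis luciferase (10nM final) with 10uM D-luciferin and 10uM ATP (Km levels) in 50mM Tris acetate pH 7.5, 10mM Mg acetate, 0.01% Tween-20, 0.05% BSA; qHTS 6-point titration, ~60 µM downward; luminescence read.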
# KinaseGlo FLuc – Counterscreen for Luciferase (Kinase-Glo TM) Inhibition; Luciferin 4-monooxygenase (Photuris pensylvanica), Q27757; Kinase-Glo luciferase, ATP luminescence, 8 min; Potency, µM (top dose mostly 38.3 µM), for the others: at the highest dose activity change, negative = inhibition, actives largely listed as inhibitors; 200,000 tested, 0.28% active; AID 1379, 2008; also: % is scaled to controls: 0 for no effect and ±100 for the full control effect; nearly all actives have a fitted effect of over 60% in size
#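 Luminescence was the read-out, taken after 8-minute incubation at ambient temperature. Luciferase turned over luciferin with 10 uM ATP in imidazole pH 7.2 buffer containing KCl, MgCl2, Tween 20 and BSA.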
# SMN2 splice enh – qHTS Assay for Enhancers of SMN2 Splice Variant Expression; AID 1458, 2008; 210,000 tested, 2.8% active; Potency, µM (highest dose often 46.1 µM), inactives show top-dose activity change, positive = activation, hits mostly activators; HEK293 SMN2-luciferase splicing reporter, luminescence, 30-36 h; also: % of control where 0% means no effect; nearly all actives have a fitted effect of over 55% in size
#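 qHTS luciferase splicing reporter: luminescence rises when SMN2 exon 7 is included in transfected HEK293 cells. Compound exposure lasted 30-36 h at 37C, with 4.5 mM final sodium butyrate as control, followed by a ONE-Glo read.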
# ELG1 genotox – qHTS screen for small molecules that induce genotoxicity in human embryonic kidney (HEK293T) cells expressing luciferase-tagged ELG1; HEK293T ELG1-luciferase reporter, luminescence, 16 h; 330,000 tested, 1.3% active; Potency, µM (highest dose often 46 µM), inactives show at the top dose activity change, positive = activation, actives largely listed as activators; also: % of control where 0% means no effect; nearly all actives have a fitted effect of over 60% in size
#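 Cells (2,000/well) expressing the ELG1-luciferase fusion are dosed by pin tool and kept 16 hr at 37 °C, 5% CO2. Signal comes from ONE-Glo luciferase reagent after 30 min at room temperature.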
# Rab9 prom act – qHTS Assay for Rab9 Promoter Activators. Huh7 Rab9 promoter-luciferase reporter, luminescence, 24 h. Potency, µM (top dose mostly 9.22 µM), without a hit: at the top dose activation, negative = inhibition, most hits filed as activators. 320,000 tested, 2.8% active; also: % of control where 0% means no effect; nearly all actives have a fitted effect of over 60% in size
#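 Luminescence read-out: Huh7 cells stably expressing Rab9-luciferase, treated 24 h with compound at 37 °C, then lysed with luciferase reagent for 10 min at ambient before reading.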
# Starred values were filed as active, the others as inactive; ? = inconclusive; · = no result shown; [ ] = another dose, or the depositor's remark. Shown are actives, neighbours in structure and some others; about 7.4% of the full set was active somewhere. Calls follow the shape of the dose curve; as a rule, active = well fitted curve in the direction sought with a large enough effect; inconclusive = small, poorly fitted or top-dose-only effect, or another doubt; inactive = no such curve, though single readings can be large; an effect the other way counts as inactive or inconclusive. Potency is read from the fitted curve at half-maximal effect.
SMILES,NPC1 prom act,FLuc counter,KinaseGlo FLuc,SMN2 splice enh,ELG1 genotox,Rab9 prom act
c1cncc(-c2nc(-c3ccc4c(c3)OCO4)cs2)c1,2.82µM*,4.78µM*,-3.5%,·,?,1.58µM*
CC1CCCCN1C(=O)CSc1nnc(-c2ccccc2F)o1 (stereo not drawn),2.51µM*,?,·,·,?,2.51µM*
Cc1ccc(O)c(NC(=O)c2noc3c2CCCC3)c1,·,8.49µM*,·,11.2µM*,·,·
S=C(c1ccc(-c2cc(Cl)ccc2Cl)o1)N1CCCCC1,3.1%,16.9µM*,1.3%,-36.0%,-2.9%,-3.7%
CN(C)/C=N/c1ncn(-c2ncc(C(F)(F)F)cc2Cl)n1,3.16µM*,?,?,11.2µM*,?,2.24µM*
COC(=O)c1ccc(-c2ccc(Cl)cc2)nc1C,1.58µM*,1.35µM*,-7.4%,5.01µM*,8.2µM*,1.41µM*
Cc1nc2ccc(S(=O)(=O)CCC(=O)Nc3ccc(C(C)C)cc3)cc2s1,·,-7.8%,·,·,·,·
O=C(Cn1ncn2c(cc3cc(F)ccc32)c1=O)NC1CCCCC1,·,3.6%,·,8.5%,·,·
Cc1ccc2[nH]cc(CCNC(=O)C3CCCO3)c2c1 (stereo not drawn),-10.4%,0.3%,·,·,-2.8%,-0.3%
CCN(CC(=O)Nc1c(F)cccc1F)C(=O)Cc1csc(-c2ccccc2)n1,-0.8%,0.7%,·,·,-1.9%,0.9%
Cc1cccc(NC(=O)Cc2coc3ccc4ccccc4c23)n1,5.3%,-9.7%,-3.7%,·,-8.9%,-3.2%
Clc1cc(Cl)c(OCc2nc(-c3ccccn3)no2)cc1Cl,1.12µM*,1.35µM*,-10.1%,11.2µM*,?,0.708µM*
COc1ccc(-c2nc(SCC(=O)Nc3c(C)cc(C)cc3C)n[nH]2)cc1,·,15.1µM*,·,·,·,·
CCn1nc(C(=O)OCC(=O)c2cc(C)n(Cc3cccs3)c2C)c2ccccc2c1=O,-0.5%,3.01µM*,-2.0%,?,18.4µM*,-2.5%
O=C(Nc1cccnc1)Nc1ccc(F)c(Cl)c1,11.8%,23.9µM*,-7.2%,·,-8.2%,11.6%
COC(=O)/C(=C/c1c[nH]c2ccccc12)[N+](=O)[O-],5.0%,19µM*,·,·,-2.2%,12.1%
CC[C@]12c3[nH]c4ccc(Cl)cc4c3CCN1C(=O)[C@@H](CC(=O)NC/C=C(\C)CCC=C(C)C)C[C@@H]2C(=O)N1CCN(C(=O)C2CC2)CC1,·,·,·,·,-9.7%,·
O=c1[nH]c(-c2ccco2)nc2sc3c(c12)CCCC3,2µM*,3.01µM*,-10.8%,1µM*,9.2µM*,1.58µM*
O=C(Nc1cccnc1)c1cc(-c2cccc(Cl)c2)on1,-2.5%,-15.9%,·,17.9%,1.8%,2.2%
CCOC(=O)C1=NN(C(=O)c2ccc(OC)cc2)C(O)(c2ccc(Cl)cc2)C1 (stereo not drawn),-1.3%,-14.0%,-2.2%,12.0%,-5.8%,-7.5%
O=C1c2ccccc2NC(c2ccc(-c3ccc(F)cc3)o2)N1O (stereo not drawn),2.82µM*,?,·,·,?,2.3%
COc1ccc(Cl)cc1C(=O)NNC(=S)NC(=O)c1cc(-c2ccc(Cl)cc2)nc2ccccc12,-7.0%,4.3%,-7.7%,-35.5%,1.5%,-6.0%
COc1ccc(C(=O)Nc2ccc3nc(C)sc3c2)cc1OC,18.4%,?,-23.6%,·,23.0%,?
Cc1ccnc(Nc2nc3ccccc3o2)n1,?,3.01µM*,12.6µM*,2.51µM*,1.16µM*,0.398µM*
C/C(=N\NC(=O)c1ccco1)c1ccc(-c2ccccc2)cc1,3.16µM*,2.39µM*,·,·,9.2µM*,3.55µM*
SMILES,NPC1 prom act,FLuc counter,KinaseGlo FLuc,SMN2 splice enh,ELG1 genotox,Rab9 prom act
Cc1cc(C(=O)COc2ncnc3sccc23)c(C)n1C,?,16.9µM*,2.5%,11.2µM*,18.4µM*,?
Cc1[nH]c(-c2ccc3c(c2)OCO3)nc1C(=O)O,0.0%,?,11.2µM*,12.4%,-9.9%,-3.0%
COc1cc(/C=C2/SC(=S)N(CCC(=O)Nc3ccc(C(=O)O)cc3)C2=O)cc(OC)c1OC,-1.8%,0.1%,·,·,-4.3%,-2.1%
O=C(/C=C/c1ccccc1)Nc1sc2c(c1C(=O)O)CCC2,?,16.9µM*,·,·,-0.5%,?
O=C(CSc1nnc2c(n1)[nH]c1ccccc12)Nc1ccc2c(c1)OCO2,-0.5%,?,-6.1%,-47.8%,25.7%,0.0%
COC(=O)C1=C(C(=O)OC)[C@@H]2N(Cc3ccccc3)c3ccccc3[C@@]23C[C@@H](C(=O)OC)N(S(=O)(=O)c2ccc4c(c2)OCCN4C)C3=N1,·,·,-4.4%[7.66 µM],-9.7%[9.22 µM],·,·
Cc1noc(C)c1CSCC(=O)Oc1ccc(N(C)S(=O)(=O)c2ccc(Cl)cc2)cc1,0.7%,-1.3%,·,·,-1.8%,-1.2%
CC(OC(=O)CNC(=O)c1ccccc1F)C(=O)Nc1nc(-c2ccccc2)cs1 (stereo not drawn),?,?,0.4%,12.6µM*,?,?
O=C(/C=C/C(=O)N1CCc2ccccc2C1)N1CCc2ccccc2C1,-0.4%,-2.9%,·,·,-2.1%,-2.1%
CN1CCN(C(=O)CCN2C(=O)c3ccccc3C2=O)CC1,-0.7%,-2.0%,-1.3%,·,1.3%,-3.1%
COCC(=O)Nc1ccc(OC)c(Cl)c1,11.5%,1.0%,·,·,12.5%,9.5%
O=C(COc1ccc([N+](=O)[O-])cc1)Nc1cccc2cccnc12,·,0.4%,·,-3.7%,·,·
O=C(/C=C/Nc1ccccc1Br)c1ccccn1,·,0.0757µM*,12.6µM*,?,·,·
Cc1cccc(-c2nc3c4c(-c5ccccc5)c(-c5ccccc5)oc4ncn3n2)c1,·,1.5%,·,-2.0%,·,·
O=C(N/N=C/c1ccc2ncccc2c1)c1cccc([N+](=O)[O-])c1,13.8%,3.38µM*,·,·,1.8%,13.7%
Cc1nn2c(-c3cccnc3)ccnc2c1-c1ccccc1,22.5%,10.7µM*,-1.4%,17.5%,4.2%,28.8%
COC(=O)c1c(-c2ccncc2)csc1NC(=O)c1ccoc1C,2.82µM*,8.49µM*,1.9%,11.2µM*,?,2µM*
COc1ccc2c(c1)CCCC21NC(=O)N(CC(=O)NCc2cccs2)C1=O (stereo not drawn),·,·,·,·,-0.6%,·
O=C(Nc1ccc(CN2CCCCC2)cc1)c1sc2ccccc2c1Cl,25.2%,13.5µM*,·,·,13.0%,15.1%
C(=N\Nc1nccc(-c2cccnc2)n1)/c1ccccc1,1.78µM*,4.78µM*,·,·,12.3%,1.26µM*
CCCCC1(Br)C(=O)N(c2ccccc2)N(c2ccccc2)C1=O,0.5%,0.9%,·,·,3.0%,-1.1%
CN(C)S(=O)(=O)c1cccc(C(=O)Nc2ccc(C(=O)Nc3cccc(S(N)(=O)=O)c3)cc2)c1,·,·,·,·,-1.0%,·
O=Cc1ccc(N2CCCC2)c([N+](=O)[O-])c1,-2.8%,-2.3%,5.1%,-2.6%,0.8%,-3.3%
O=C(N/N=C/c1ccc(OCC(=O)N2CCCCC2)cc1)c1ccccc1,1.4%,?,-9.5%,?,-3.0%,3.1%
